# Screening data deposited in PubChem BioAssay by several laboratories.
# Only some compounds are listed: those with a hit (about 1.6% of all), similar ones and a draw of the others.
# SIRT5 block: sirtuin-5 (human) deacylase inhibition; hit rate 1.1% among 330,000; inhibition, % at 15 µM; AID 652115; Q9NXA8; Purified SirT5, succinyl-peptide AMC, trypsin-coupled fluorescence; in the data active = inhibition above about 15%; inconclusive = no clear call, values can overlap the other calls
# NSD2 HMT inh: NSD2 (human) methyltransferase inhibition; NSD2 peptide methylation, AlphaScreen, 120 min; inhibition, % at 12.5 µM; hit rate 0.54% among 310,000; AID 743445; in the data active = inhibition above about 50%
# Casp6 inh: inhibitors of human caspase-6; P55212; inhibition, % at 12.5 µM; AID 686996; hit rate 0.53% among 350,000; purified caspase-6, Z-VEID-R110 cleavage fluorescence;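 active = mean inhibition across replicates at least about 35%, with every replicate also reaching that limit, limit read from the data; inconclusive = only one of the two criteria met; inactive = neither criterion met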;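 also: 0% = median of neutral control wells and 100% = no fluorescence left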
# Target sequence (P55212 24-179 limits assumed): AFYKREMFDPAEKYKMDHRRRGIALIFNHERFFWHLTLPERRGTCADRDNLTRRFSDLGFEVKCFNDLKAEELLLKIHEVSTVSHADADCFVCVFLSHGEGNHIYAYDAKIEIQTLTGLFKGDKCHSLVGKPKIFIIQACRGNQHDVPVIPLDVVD
# Target sequence (P55212 194-293 limits assumed): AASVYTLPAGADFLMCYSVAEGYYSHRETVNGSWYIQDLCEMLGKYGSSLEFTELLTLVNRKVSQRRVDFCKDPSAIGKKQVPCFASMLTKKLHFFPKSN
# SUMO HTRF inh: inhibitors of human SUMOylation (UBC9) | hit rate 0.36% among 290,000 | P63279 | inhibition, % at 35 µM | HTRF SUMOylation assay, SAE1/SAE2 + UBC9, in vitro | AID 2006; in the data active = inhibition above about 50%, passing the limit was not always enough; inconclusive = no clear call, values can overlap the other calls
# Target sequence (P63279 whole entry, looked up): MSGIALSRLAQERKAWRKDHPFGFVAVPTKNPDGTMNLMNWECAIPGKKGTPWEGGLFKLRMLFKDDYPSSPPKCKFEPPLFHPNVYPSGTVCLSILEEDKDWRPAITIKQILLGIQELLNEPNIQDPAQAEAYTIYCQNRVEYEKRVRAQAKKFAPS
# AlphaScreen art: AlphaScreen assay artifact in NSD2 counter-screen | AlphaScreen artifact counterscreen, preloaded methylated H4 peptide | hit rate 9.4% among 1,500 | shares compounds with NSD2 HMT inh | AC35, µM (highest dose often 10 µM), without a hit: at the top dose activity change, negative = signal loss; call rule not given here
# * marks the source's active call; other numbers are inactive results; u = inconclusive; x = not tested or not shown.
SMILES,SIRT5 block,NSD2 HMT inh,Casp6 inh,SUMO HTRF inh,AlphaScreen art
NC(=NCc1ccc2c(c1)OCO2)NC(=O)c1ccccc1,-3,88*,7,32,0%
CS(=O)(=O)N1CC2(C1)[C@H](c1ccccc1)[C@H](CO)N2C(=O)c1ccccc1,3,x,1,x,x
Fc1cccc(Nc2ncnc3sccc23)c1,-6,-4,1,16,x
COc1ccc(CN(C)C[C@@H]2OCCCC[C@@H](C)Oc3ccc(NC(=O)CCCCCC(=O)Nc4ccccc4N)cc3C(=O)N([C@H](C)CO)C[C@@H]2C)cc1,6,x,-2,x,x
COC(=O)c1cc(NC(=O)Nc2cc(OC)ccc2OC)cc(C(=O)OC)c1,x,120*,x,1,3%
CCOC(=O)C1CCCN(C(=O)c2ccc(OC(C)=O)cc2)C1 (stereo unspecified),x,93*,x,-22,-6%
COc1ccc(C(=O)Nc2c3c(nn2-c2ccc(Cl)cc2)CS(=O)(=O)C3)cc1,-1,69*,-2,1,-1%
Cc1noc(C)c1NC(=O)N(C)C[C@H]1OCCCC[C@H](C)Oc2ccc(NC(=O)CCC(F)(F)F)cc2C(=O)N([C@H](C)CO)C[C@@H]1C,-1,x,-3,x,x
CCOc1ccc(NC(=O)CSc2nnc(C34CC5CC(CC(C5)C3)C4)n2C)cc1,x,69*,x,15,-2%
Cc1cccc2c(=O)c(C(=O)NCc3ccc(F)cc3)c[nH]c12,1,57*,0,-3,-6%
Cc1cc(C)cc(-n2c(C)nc3cc(C(=O)O)ccc32)c1,-1,73*,-5,-5,-1%
CCN1/C(=C/c2ccc3cc(C)cc(C)c3[n+]2CC)Sc2cc(C)ccc21,3,113*,-37,-22,9.7µM*
Cc1cccc(N2NC(=O)/C(=C/c3ccc(-c4ccc(Cl)c(C(=O)O)c4)o3)C2=O)c1,16*,76*,52*,18,-8%
CC(C)CNC(=O)c1cnn2c(C(F)(F)F)cc(C(F)(F)F)nc12,2,54*,0,5,-7%
CN1C(=O)c2cc(NC(=O)C3CCOCC3)ccc2OC[C@H]2O[C@H](CC(=O)O)CC[C@@H]21,13,x,12,x,x
COc1ccc(-n2c3nc4ccccc4nc3c3c(=N)oc(C)nc32)cc1,x,115*,x,97,3%
Cn1cc(-c2ccccc2C(N)=O)c(=O)c2ccccc21,7,56*,1,19,-1%
O=C(OCC(=O)N1CCOCC1)c1ccc(Br)cc1,8,64*,0,2,-1%
O=C(O)Cc1sc(NC2CCCCC2)nc1-c1ccc(Cl)cc1,-3,99*,-1,4,-4%
O=C(NCCN1CCCCC1)/C(=C/c1ccco1)NC(=O)c1ccccc1,2,79*,-8,-3,-2%
CN(C)CCCN(C(=O)c1ccc(Br)s1)c1nc2cc3c(cc2s1)OCCO3,-1,2,-9,x,x
CC(=O)Nc1ccc(S(=O)(=O)/N=C2/NC(=O)/C(=C\c3ccco3)S2)cc1,15*,55*,65*,26,-7%
CNC[C@H]1OCCCC[C@H](C)Oc2ccc(NC(=O)Nc3ccc(OC)cc3)cc2C(=O)N([C@H](C)CO)C[C@@H]1C,3,x,0,x,x
CCCN1[C@@H]2c3ccc(-c4ccccc4OC)c(=O)n3C[C@@H]2[C@@H](CO)[C@@H]1C(=O)Nc1nccs1,-3,x,0,x,x
O=C(NC1=C(Nc2ccc(Cl)cc2)C(=O)c2ccccc2C1=O)c1ccccc1,0,27,23,20,x
SMILES,SIRT5 block,NSD2 HMT inh,Casp6 inh,SUMO HTRF inh,AlphaScreen art
CC=Cc1ccc2n(c1=O)C[C@H]1[C@H](CO)[C@@H](C(=O)NCCc3cn(C)cn3)N(C(=O)C3CCCC3)[C@@H]21 (mixture of isomers),-3,x,-1,x,x
CC1=NN(c2ccccc2)C(=O)/C1=C/N(C)C,2,71*,3,14,-6%
Cc1cccc(C)c1NC(=S)N(CCCN1CCN(C)CC1)Cc1cccs1,0,75*,x,-28,-7%
COC(=O)C[C@H]1CC[C@@H]2[C@H](COc3ccc(NC(=O)c4ccc(F)cc4)cc3C(=O)N2C)O1,4,x,-1,x,x
CCCC#Cc1cnc2c(c1)C(=O)N([C@@H](C)CO)C[C@@H](C)[C@H](CN(C)CCC)O2,1,x,-1,x,x
CC1NC(=O)NC1CCCCCC(=O)Nc1ccc(F)cc1 (stereo unspecified),-4,103*,-3,1,1.9µM*
CN(C)c1ccc2cc(S(=O)(=O)O)cc(O)c2c1,22*,63*,78*,x,0.97µM*
Cc1ccc(S(=O)(=O)Nc2ccc3c(c2)C(=O)N([C@@H](C)CO)C[C@@H](C)[C@H](CN(C)S(=O)(=O)c2cccs2)OCCCC[C@H](C)O3)cc1,8,x,0,x,x
CC(C)NC1CCC(Nc2ccnc3cc(Cl)ccc23)CC1 (stereo unspecified),x,81*,-14,x,-3%
Cc1ccc(S(=O)(=O)Nc2ccc3c(c2)C(=O)N([C@H](C)CO)C[C@@H](C)[C@H](CN(C)S(=O)(=O)c2ccccc2)OCCCC[C@H](C)O3)cc1,10,x,3,x,x
CCC1(c2ccc(F)cc2)NC(=O)N(CC(=O)Nc2cccc(S(=O)(=O)N3CCCC3)c2)C1=O (stereo unspecified),-2,0,0,x,x
O=C(C[C@H]1C[C@H]2c3cc(NC(=O)Cc4ccncc4)ccc3O[C@H]2[C@@H](CO)O1)NCc1cccnc1,-3,x,2,x,x
O=C(C1=C[C@@H](c2csc3ccccc23)C[C@@H](OCCCCO)O1)N1CCCCCCC1,-2,x,-3,x,x
CN1c2cccc3cccc(c23)N(C)C1(C)C,x,95*,x,20,-5%
COc1ccc(NC(=O)N(C)C[C@@H]2OCCCC[C@@H](C)Oc3ccc(NC(=O)Nc4ccc(F)cc4)cc3C(=O)N([C@@H](C)CO)C[C@@H]2C)cc1,2,x,-1,x,x
O=C(CSc1n[nH]c(-c2ccncc2)n1)Nc1ccc(Cl)c(Cl)c1,3,63*,2,-4,0%
CCN(CC)c1ccc(NC(=O)COC(=O)c2ccc3ccccc3n2)cc1,x,107*,x,-1,-10%
O=C(CC1(O)C(=O)Nc2cc(Cl)cc(Cl)c21)c1ccncc1 (stereo unspecified),x,97*,x,-9,5%
COc1ccc(Cl)cc1NC(=O)CSc1nnc(Cc2ccc(C)cc2)c(=O)[nH]1,3,x,-3,x,x
CCOC(=O)c1c(NC(=O)COC)sc2c1CCCC2,x,57*,x,-2,0%
CCO/C=C/C(=O)N(C)CCC#N,x,125*,x,-13,-7%
O=C(CSc1nc(-c2ccccc2)c(-c2ccccc2)o1)Nc1nnc(-c2ccccc2)s1,x,76*,x,8,2%
COc1ccc(S(=O)(=O)N(C)C[C@@H]2Oc3c(NC(=O)Nc4ccc(F)cc4)cccc3C(=O)N([C@@H](C)CO)C[C@@H]2C)cc1,1,x,0,x,x
